Hits are enriched below; roughly 2.6% of the tested compounds scored in any of these assays.
CCT modulator = modulators of cytosolic chaperonin (CCT/TRiC) activity; purified chaperonin ATPase assay, HTRF ADP detection, 30 min; activity change, % (concentration not given with the values), hits read low; actives 0.3% (n = 360,000); AID 651819; in the data active means activity change below about -30%; further: on the % scale 0 is the no-effect control and ±100 the full control effect
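ATPase activity: ADP formed was measured by HTRF Transcreener (665/615 nm ratio) after 30 min at 37 deg C with 10 uM ATP. Compounds screened at one 76 uM concentration against 40 or 20 nM TRiC in Tris pH 7.4/KCl/MgCl2/DTT buffer.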
AT treatment = candidate therapy for ataxia-telangiectasia; F2112 A-T fibroblasts, KAP-1 phosphorylation AlphaLISA; neocarzinostatin DNA damage 30 min before lysis; AID 485349; Potency, µM (doses to about 57.5 µM), without a hit: at the top dose activation, actives largely listed as activators; actives 0.19% (n = 320,000); further: potency means the concentration at half of the fitted maximal effect; % of control where 0% means no effect; nearly all actives have a fitted effect of over 45% in size
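ATM-like activity read as KAP-1 phosphorylation via AlphaLISA donor/acceptor antibody pairs after lysis and 6 hr at 25C. Cells were ATM-null patient fibroblasts (F2112, hTERT), dosed 60 min, then exposed to the DSB inducer NCS for 30 min.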
Nrf2 block = blocks Nrf2 signaling; A549 ARE-Fluc reporter, luciferase luminescence, 18-24 h; Potency, µM (doses to about 46 µM), inactives show at the highest dose activity change, negative = inhibition, most hits filed as inhibitors; actives 2.1% (n = 360,000); AID 504444; further: potency means the concentration at half of the fitted maximal effect; on the % scale 0 is the no-effect control and ±100 the full control effect; nearly all actives have a fitted effect of over 60% in size
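Two sequential reads on A549 ARE_Fluc cells exposed to compound for 18-24 h: a CellTiter-Fluor fluorescence read for viability, then a luciferase luminescence read for Nrf2/ARE activity.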
A549 viability = kills or reduces viability of A549 cells in Nrf2 counter-screen. Potency, µM (series often up to 46 µM), for inactives: at the highest dose activity change, negative = cytotoxicity, usual class: inhibitors. actives 0.16% (n = 390,000). A549 ARE-Fluc cells, CellTiter-Fluor viability, 18-24 h; further: potency means the concentration at half of the fitted maximal effect; on the % scale 0 is the no-effect control and ±100 the full control effect
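Cytotoxicity counterscreen: CellTiter-Fluor fluorescence was measured in A549 ARE_Fluc cells after 18-24 h of compound exposure in a concentration series. The subsequent BugLite luminescent read reports ARE-luciferase activity.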
Nrf2 ARE act = Nrf2 pathway activation. Potency, µM (titrated, usually from 46.1 µM), without a hit: top-dose activation, actives largely listed as activators. AID 624171. AREc32 ARE-luciferase reporter (MCF7-derived line), luminescence, 24 h. actives 0.31% (n = 410,000); further: potency means the concentration at half of the fitted maximal effect; % of control where 0% means no effect; nearly all actives have a fitted effect of over 65% in size
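Quantitative high-throughput format: AREc32 reporter cells, 1000 per well, received compound by pin transfer and were incubated 24 hr at 37 deg C, 5% CO2, before Steady-Glo luminescence detection.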
TCR activator = activates T cell receptor signaling; 330,000 tested, under 10 active; primary human leukocytes, anti-CD3, IL-2 HTRF, 48 h; Potency, µM (series often up to 9.22 µM), for inactives: top-dose activation of IL-2 secretion, most hits filed as activators; further: % of control where 0% means no effect
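HTRF read-out of IL-2 secretion: europium cryptate donor excited at 320nm, d2 acceptor emission at 665nm. Cells were primary human leukocytes incubated 48 hr with compounds and a-CD3 beads, supplying TCR signal only.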
An asterisk follows results filed as active; ? = inconclusive; nt = no result shown; [ ] = remark or other dose. Unless noted, the call rests on the fitted dose curve; in most records, active means well fitted curve in the direction sought with a large enough effect; inconclusive means small, poorly fitted or top-dose-only effect, or another doubt; inactive means no such curve, though single readings can be large; an effect the other way counts as inactive or inconclusive.

SMILES	CCT modulator	AT treatment	Nrf2 block	A549 viability	Nrf2 ARE act	TCR activator
C=C(C)c1cccc(C(C)(C)NC(=O)Nc2ccc(C)cn2)c1	-27.4	5.2%	?	-7.4%	6.2%	4.8%[46.1 µM]
c1ccc2c(c1)nnn2-c1ncnc2sccc12	-15.6	8.8%	?	0.7%	3.98µM*	6.8%
O=C1CCc2cc(S(=O)(=O)Nc3ccc(F)c(Cl)c3)ccc2N1	nt	nt	?	7.7%	nt	nt
CN(C)c1ccc2nc3c(=O)[nH]c(=O)nc-3n(CC(O)C(O)C(O)CO)c2c1 (stereo not given)	0.0	-6.7%	?	10.3µM*	-0.7%	10.0%
Cc1ccc(C(=O)Nc2cccnc2)cc1S(=O)(=O)N1CCCCC1	-6.0	0.0%	20.6µM*	-4.3%	0.7%	2.4%
Cc1nc(Nc2ccc(F)cc2)[nH]c(=O)c1CCC(C)C	0.3	3.3%	14.6µM*	?	0.1%	2.2%[46.1 µM]
CCn1nc(-c2ccccc2)c(-c2ccccc2)c(C(=O)Nc2ccccc2C(N)=O)c1=O	nt	nt	1.8%	0.4%	0.2%	nt
CCn1cc2nc(SCc3cccc(C(F)(F)F)c3)n(CCc3ccccc3)c(=O)c2n1	nt	nt	14.6µM*	2.3%	0.0%	nt
Cc1cc(C)cc(C(=O)Nc2ccc(NC(=O)c3cccs3)cc2)c1	-0.2	-1.8%	18.4µM*	?	4.2%	0.9%
Cc1cc(C)c(S(=O)(=O)N2CCN(C(=O)CN3C(=O)NC4(CCCC4)C3=O)CC2)c(C)c1	0.6	4.5%	-24.3%	-5.2%	-0.9%	-1.7%
CCN(CC)c1ccc2cc(C=O)c(=O)oc2c1	-0.3	nt	-13.0%	12.4%	3.7%	1.9%
COc1ccc(C2Nc3ccccc3C(=O)N2Cc2ccccc2C(F)(F)F)cc1COc1ccc(NC(C)=O)cc1 (stereo not given)	nt	nt	-3.9%	-0.3%	nt	nt
O=S(=O)(NNc1ccc(Cl)nn1)c1ccc(F)cc1	-69.2*	-1.6%	0.6%	3.2%	5.6%	5.7%[46.1 µM]
CCOc1ccc(S(=O)(=O)n2ccc(C)n2)c2ccccc12	-2.3	3.2%	23.1µM*	?	-0.3%	-4.8%
COc1ccc(Br)cc1CN(C)C(=O)CNC(=O)c1ccc2ccccc2c1	-1.9	6.4%	18.4µM*	?	-0.4%	-5.3%
COc1ccc(OC)c(CNC(=O)CCCn2ccc3cc(S(=O)(=O)N4CCCC4)ccc32)c1	1.1	-3.0%	14.6µM*	?	1.2%	-0.6%
O=C(N/N=C/c1ccc([N+](=O)[O-])s1)c1cccc(Br)c1	1.7	nt	20.6µM*	?	0.0%	7.3%[46.1 µM]
COc1cc(F)c(S(=O)(=O)N2CCN(S(=O)(=O)c3cccs3)CC2)c(F)c1	nt	nt	9.5%	1.1%	nt	nt
Cc1nnc(CN(C)c2ncnc3ccc(-c4ccc5c(c4)OCO5)cc23)o1	nt	nt	21.4%	1.8%	nt	nt
CCCn1nc(C(=O)Nc2nc(-c3ccccn3)cs2)c2ccccc2c1=O	0.4	-2.4%	8.2µM*	-23.2%	3.0%	2.0%
O=C(CNC(=O)C1CCCCC1)OC(C(=O)Nc1cc(C(F)(F)F)ccc1Cl)c1ccccc1 (stereo not given)	nt	nt	-10.9%	4.0%	nt	nt
COc1ccccc1CCc1nnc(CCC(=O)N(C)Cc2cccc3cnccc23)o1	-4.1	-9.3%	?	0.7%	4.5%	-5.6%
CC1(C(=O)NCCC#N)CCN1C(=O)Cc1ccc(-c2ccccc2)cc1 (stereo not given)	0.2	nt	nt	nt	-0.3%	nt
CCN(CC)CCn1nc(C)nc1-c1ccccc1O	-2.3	6.5%	-25.6%	2.8%	-1.6%	3.2%
C=C(C)c1cccc(C(C)(C)NC(=O)Nc2ccc(OC)nc2)c1	-2.2	-4.3%	?	11.6µM*	-0.6%	0.7%
SMILES	CCT modulator	AT treatment	Nrf2 block	A549 viability	Nrf2 ARE act	TCR activator
Cc1cc(C(=O)C(=O)Nc2nnc(C(C)C)s2)c(C)n1-c1ccccc1	nt	nt	-17.1%	-8.6%	-5.8%	nt
CCOc1ccccc1NC(=O)CNC(=O)Cc1ccccc1	-42.8*	4.7%	-5.4%	6.5%	-0.1%	-5.7%
COc1ccccc1C(=O)NCCn1cc(SCC(=O)Nc2ccccc2F)c2ccccc21	nt	nt	23.1µM*	-21.1%	0.3%	nt
COc1ccc(NC(=O)C2CCC2)cc1S(=O)(=O)Nc1cc(C)ccc1Br	0.1	-0.2%	20.6µM*	?	0.4%	2.3%
COc1cc(/C=C(/C(=O)c2cccs2)c2nc3ccccc3[nH]2)ccc1O	-4.3	25.1µM*	?	?	6.6%	-3.3%
Cc1cc2c(s1)c1cnn(Cc3c(F)ccc(C)c3Cl)c(=O)c1n2C	nt	nt	13.4%	-1.6%	nt	nt
CN(C)c1ccc(NC(=O)CN2CCN(CC(=O)Nc3ccc(Br)cc3)CC2)cc1	nt	nt	nt	2.6%	1.4%	nt
CCOC(=O)N1CCC(NC(=O)c2ccc3c(c2)N(C)C(=O)/C(=C/c2cccc(OC)c2)S3)CC1	-0.5	5.6%	16.4µM*	8.4%	-0.4%	10.3%
O=C(COc1ccc(S(=O)(=O)NC2CCCCC2)cc1Cl)NCC1CCCO1 (stereo not given)	1.3	-9.2%	-6.2%	2.7%	4.0%	1.3%
COCCNC(=S)N1CCN(c2nc(-c3ccccc3)cs2)CC1	-0.7	2.5%	-12.5%	0.0%	3.0%	0.4%
CC1CCN(C(=O)c2cc3ccccc3o2)CC1	-35.9*	4.2%	?	1.8%	0.4%	-33.7%
COC(=O)c1ccc(Cn2ncc3c4sc(C)cc4n(C)c3c2=O)cc1	nt	nt	10.1%	4.0%	nt	nt
CCc1c(C)nc2ncnn2c1N1CCC(C(=O)NCc2cccs2)CC1	0.2	-0.8%	18.4µM*	-0.7%	0.6%	4.8%
CC(NC(=O)OC(C)(C)C)C(=O)NC(CCC(=O)OCc1ccccc1)C(N)=O (stereo not given)	-60.2*	-2.6%	-25.2%	-0.1%	0.7%	0.8%
CCOC(=O)C1CCCN(S(=O)(=O)c2ccc3c(c2)CCN3C(=O)CC)C1 (stereo not given)	nt	nt	9.2µM*	-0.4%	0.1%	nt
Cc1nn(Cc2ccc(Cl)c(Cl)c2)c(C)c1NC(=O)c1cc(CC(C)C)on1	-0.9	12.4%	8.2µM*	?	2.6%	0.3%
O=C(O)CCC(=O)Nc1sc2c(c1C(=O)Nc1cccc3ccccc13)CCCCC2	-2.0	-0.4%	-23.0%	-11.0%	5.7%	2.3%[46.1 µM]
COc1ccc(CC(=O)Nc2ccc(-c3nc4ccccc4s3)c(C)c2)cc1OC	nt	nt	nt	-0.1%	4.0%	nt
COc1cccc2c1C(=O)c1c(O)c3c(c(O)c1C2=O)CC(O)(C(C)=O)CC3OC1CC(O)C(O)C(C)O1 (stereo not given)	-3.2	nt	10.3µM*	?	2.7%	9.6%
O=C(COC(=O)c1cccc(Cl)c1Cl)NC1CCCC1	-0.8	17.8µM*	1.8%	-2.0%	-1.0%	0.6%
CCOc1ccccc1N1CCN(C(=O)c2cc(-c3cc(OC)ccc3OC)nc3ccccc23)CC1	-0.6	-2.9%	20.6µM*	-7.2%	2.7%	0.7%
COc1ccc(C[C@H](N)C(=O)N[C@H]2[C@@H](O)[C@H](n3cnc4c(N(C)C)ncnc43)O[C@@H]2CO)cc1	-0.9	5.1%	1.46µM*	1.46µM*	-2.3%	3.0%
